Test results: the supplement of paper PMC8728848
Only a selection was taken, and the strongest signals are over-represented in it overall.

Tests used:
Assay in all cases: glycan array binding signal (z-score within array); higher = stronger binding
Details in all cases: glycan notation: IUPAC condensed, linker removed
[1] = target: Glc(a1-4)Glc(a1-4)Glc(a1-4)Glc
Outline: (§1)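 The binding signal is a Z-score computed within each array and averaged over linkers. Arrays of the same protein sequence at different concentrations or buffers were also averaged together. Data originate from 3228 arrays in the Consortium for Functional Glycomics database, kept only where the protein sequence was available.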

[2] = target: GlcA3S(b1-3)Gal(b1-4)GlcNAc(b1-2)Man
Outline: as §1

[3] = target: GlcNAc(a1-3)Gal(b1-4)GlcNAc
Outline: as §1

[4] = target: GlcNAc(a1-4)Gal(b1-4)GlcNAc(b1-3)Gal(b1-4)GlcNAc(b1-3)Gal(b1-4)GlcNAc
Outline: as §1

[5] = target: GlcNAc(a1-4)Gal(b1-4)GlcNAc(b1-3)Gal(b1-4)[Fuc(a1-3)]GlcNAc(b1-3)Gal(b1-4)[Fuc(a1-3)]GlcNAc
Outline: as §1

[6] = target: GlcNAc(b1-2)Man(a1-3)[GlcNAc(b1-4)][GlcNAc(b1-2)Man(a1-6)]Man(b1-4)GlcNAc(b1-4)[Fuc(a1-6)]GlcNAc
Outline: as §1

[7] = target: GlcNAc(b1-3)Gal(b1-3)GalNAc
Outline: as §1

[8] = target: GlcNAc(b1-3)Gal(b1-4)GlcNAc
Outline: as §1

[9] = target: GlcNAc(b1-3)Gal(b1-4)GlcNAc(b1-2)Man(a1-3)[GlcNAc(b1-3)Gal(b1-4)GlcNAc(b1-2)Man(a1-6)]Man(b1-4)GlcNAc(b1-4)GlcNAc
Outline: as §1

[10] = target: GlcNAc(b1-3)Gal(b1-4)GlcNAc(b1-3)Gal(b1-4)GlcNAc
Outline: as §1

[11] = target: GlcNAc(b1-3)Gal(b1-4)GlcNAc(b1-3)Gal(b1-4)GlcNAc(b1-3)Gal(b1-4)GlcNAc(b1-3)Gal(b1-4)GlcNAc(b1-2)[GlcNAc(b1-3)Gal(b1-4)GlcNAc(b1-3)Gal(b1-4)GlcNAc(b1-3)Gal(b1-4)GlcNAc(b1-3)Gal(b1-4)GlcNAc(b1-6)]Man(a1-6)[GlcNAc(b1-3)Gal(b1-4)GlcNAc(b1-3)Gal(b1-4)GlcNAc(b1-3)Gal(b1-4)GlcNAc(b1-3)Gal(b1-4)GlcNAc(b1-2)Man(a1-3)]Man(b1-4)GlcNAc(b1-4)[Fuc(a1-6)]GlcNAc
Outline: as §1

[12] = target: GlcNAc(b1-3)Gal(b1-4)GlcNAc(b1-6)[GlcNAc(b1-3)Gal(b1-3)]GalNAc
Outline: as §1

[13] = target: GlcNAc(b1-3)[GlcNAc(b1-4)][GlcNAc(b1-6)]GlcNAc
Outline: as §1

[14] = target: Kdn(a2-3)Gal(b1-4)Glc
Outline: as §1

[15] = target: Man(a1-2)Man(a1-3)Man
Outline: as §1

[16] = target: Man(a1-2)Man(a1-3)[Man(a1-2)Man(a1-6)]Man(a1-6)[Man(a1-2)Man(a1-2)Man(a1-3)]Man(b1-4)GlcNAc(b1-4)GlcNAc
Outline: as §1

[17] = target: MurNAc(b1-4)GlcNAc
Outline: as §1

[18] = target: Neu5Ac(a2-3)Gal(b1-3)GalNAc(b1-3)Gal(a1-4)Gal(b1-4)Glc
Outline: as §1

[19] = target: Neu5Ac(a2-3)Gal(b1-3)GalNAc(b1-4)[Neu5Ac(a2-8)Neu5Ac(a2-3)]Gal(b1-4)Glc
Outline: as §1

[20] = target: Neu5Ac(a2-3)Gal(b1-4)GlcNAc(b1-2)Man(a1-3)[Neu5Ac(a2-6)Gal(b1-4)GlcNAc(b1-2)Man(a1-6)]Man(b1-4)GlcNAc(b1-4)GlcNAc
Outline: as §1

[21] = target: Neu5Ac(a2-3)Gal(b1-4)GlcNAc(b1-3)GalNAc
Outline: as §1

[22] = target: Neu5Ac(a2-3)Gal(b1-4)[Fuc(a1-3)]GlcNAc(b1-3)Gal
Outline: as §1

[23] = target: Neu5Ac(a2-6)Gal(b1-4)GlcNAc(b1-2)Man(a1-3)[Gal(b1-4)GlcNAc(b1-2)Man(a1-6)]Man(b1-4)GlcNAc(b1-4)GlcNAc
Outline: as §1

[24] = target: Neu5Ac(a2-6)Gal(b1-4)GlcNAc(b1-2)Man(a1-3)[GlcNAc(b1-4)][Neu5Ac(a2-6)Gal(b1-4)GlcNAc(b1-2)Man(a1-6)]Man(b1-4)GlcNAc(b1-4)GlcNAc
Outline: as §1

[25] = target: Neu5Ac(a2-6)Gal(b1-4)GlcNAc(b1-3)Gal(b1-4)GlcNAc(b1-3)Gal(b1-4)GlcNAc(b1-2)Man(a1-3)[Neu5Ac(a2-6)Gal(b1-4)GlcNAc(b1-3)Gal(b1-4)GlcNAc(b1-3)Gal(b1-4)GlcNAc(b1-2)Man(a1-6)]GalNAc
Outline: as §1

[26] = target: Neu5Ac(a2-6)Gal(b1-4)GlcNAc6S
Outline: as §1

[27] = target: Neu5Ac(a2-8)Neu5Ac(a2-3)[Gal(b1-3)GalNAc(b1-4)]Gal(b1-4)Glc
Outline: as §1

[28] = target: Neu5Gc(a2-6)Gal(b1-4)GlcNAc
Outline: as §1

[29] = target: Neu5Gc(b2-6)Gal(b1-4)GlcNAc
Outline: as §1

B1: OGAN (protein)
chain: MVQKESQATLEERESELSSNPAASAGASLEPPAAPAPGEDNPAGAGGAAVAGAAGGARRFLCGVVEGFYGRPWVMEQRKELFRRLQKWELNTYLYAPKDDYKHRMFWREMYSVEEAEQLMTLISAAREYEIEFIYAISPGLDITFSNPKEVSTLKRKLDQVSQFGCRSFALLFNDIDHNMCAADKEVFSSFAHAQVSITNEIYQYLGEPETFLFCPTEYCGTFCYPNVSQSPYLRTVGEKLLPGIEVLWTGPKVVSKEIPVESIEEVSKIIKRAPVIWDNIHANDYDQKRLFLGPYKGRSTELIPRLKGVLTNPNCEFEANYVAIHTLATWYKSNMNGVRKDVVMTDSEDSTVSIQIKLENEGSDEDIETDVLYSPQMALKLALTEWLQEFGVPHQY
- glycan array binding signal (z-score) [1]: 0.06
- glycan array binding signal (z-score) [2]: -0.022
- glycan array binding signal (z-score) [3]: -0.068
- glycan array binding signal (z-score) [4]: -0.058
- glycan array binding signal (z-score) [5]: -0.057
- glycan array binding signal (z-score) [6]: -0.074
- glycan array binding signal (z-score) [7]: -0.035
- glycan array binding signal (z-score) [8]: -0.063
- glycan array binding signal (z-score) [9]: -0.058
- glycan array binding signal (z-score) [10]: -0.055
- glycan array binding signal (z-score) [11]: 0.044
- glycan array binding signal (z-score) [12]: -0.052
- glycan array binding signal (z-score) [13]: -0.047
- glycan array binding signal (z-score) [14]: -0.059
- glycan array binding signal (z-score) [15]: -0.01
- glycan array binding signal (z-score) [16]: -0.036
- glycan array binding signal (z-score) [17]: -0.024
- glycan array binding signal (z-score) [18]: -0.065
- glycan array binding signal (z-score) [19]: -0.051
- glycan array binding signal (z-score) [20]: -0.048
- glycan array binding signal (z-score) [21]: -0.082
- glycan array binding signal (z-score) [22]: -0.094
- glycan array binding signal (z-score) [23]: -0.055
- glycan array binding signal (z-score) [24]: -0.034
- glycan array binding signal (z-score) [25]: 0.039
- glycan array binding signal (z-score) [26]: -0.052
- glycan array binding signal (z-score) [27]: -0.052
- glycan array binding signal (z-score) [28]: -0.071
- glycan array binding signal (z-score) [29]: -0.021
